Assay outcomes from PubChem.
The list is not random: actives were taken first. Their share in the collection is about 18%.
HepG2 viability: qHTS for Inhibitors of TGF-b: Cytotox Counterscreen | 410,000 tested, 0.76% active | HepG2 CAGA-GFP viability, ATP luminescence, 18 h | Potency, µM (doses to about 46.1 µM), for the others: at the highest dose activity change, negative = cytotoxicity, hits mostly cytotoxic; further: potency means the concentration at half of the fitted maximal effect
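CellTiter-Glo luminescence gave cytotoxicity after 18 hours at 37 degrees C. The cells were HepG2 CAGA-GFP in 1% FBS DMEM, stimulated with 500 pg/mL TGF-beta after compound addition. %Activity was normalised to no-cell wells (complete cell-killing) and DMSO (no toxicity), and curves were fitted and classified.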
TDP1 block: qHTS Assay for Inhibitors of Tyrosyl-DNA Phosphodiesterase (TDP1). Potency, µM (doses to about 130 µM), for inactives: at the top dose activity change, negative = inhibition, hits mostly inhibitors. recombinant TDP1, AlphaScreen DNA substrate cleavage. Tyrosyl-DNA phosphodiesterase 1 (Homo sapiens), Q9NUW8. 350,000 tested, 0.28% active; further: potency means the concentration at half of the fitted maximal effect; on the % scale 0 is the no-effect control and ±100 the full control effect; nearly all actives have a fitted effect of over 40% in size
Target sequence (Q9NUW8 whole entry, looked up): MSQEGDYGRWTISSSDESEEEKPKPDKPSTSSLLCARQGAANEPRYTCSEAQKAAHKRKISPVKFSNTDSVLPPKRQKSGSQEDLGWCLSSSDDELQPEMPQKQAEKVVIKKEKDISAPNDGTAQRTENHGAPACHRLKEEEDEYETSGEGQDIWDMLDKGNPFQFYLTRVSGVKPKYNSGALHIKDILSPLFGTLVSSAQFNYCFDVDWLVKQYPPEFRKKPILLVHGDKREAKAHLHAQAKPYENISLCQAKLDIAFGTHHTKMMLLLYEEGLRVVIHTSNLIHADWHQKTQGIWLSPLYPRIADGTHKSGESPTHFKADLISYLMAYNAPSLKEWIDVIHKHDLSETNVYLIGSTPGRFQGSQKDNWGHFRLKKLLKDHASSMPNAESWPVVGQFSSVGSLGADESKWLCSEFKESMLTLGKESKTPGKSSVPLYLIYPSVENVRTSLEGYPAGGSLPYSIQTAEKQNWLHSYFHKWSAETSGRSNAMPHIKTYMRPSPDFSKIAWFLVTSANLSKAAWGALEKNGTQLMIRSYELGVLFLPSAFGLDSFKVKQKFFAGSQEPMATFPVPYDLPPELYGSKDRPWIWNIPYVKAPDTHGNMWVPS
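Tdp1 1 nM final; 15 min RT w/ cpd; substrate 15 nM, 5 min; beads 10 ug/ml, 10 min; AlphaScreen read. Neg ctrl: no enzyme.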
TGFb inhibitor: qHTS for Inhibitors of TGF-b. Potency, µM (titrated, usually from 46.1 µM), for the others: top-dose activity, negative = inhibition, usual class: inhibitors. 410,000 tested, 1.2% active. HepG2 CAGA-GFP TGF-b/SMAD3 reporter, GFP fluorescence, 18 h; TGF-beta stimulated, 500 pg/mL final. AID 588855, 2011; further: potency means the concentration at half of the fitted maximal effect; on the % scale 0 is the no-effect control and ±100 the full control effect; nearly all actives have a fitted effect of over 65% in size
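Smad-responsive CAGA-GFP expression was quantified in HEPG2 cells exposed to compounds and 500 pg/mL final TGF-beta for 18 h at 37 degrees C; unstimulated wells defined full inhibition.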
DT40 TDP1 CPT: qHTS for Inhibitors of human tyrosyl-DNA phosphodiesterase 1 (TDP1): qHTS in cells in presence of CPT; chicken DT40 Tdp1-/-;hTDP1 cells + 20 nM CPT, ATP luminescence, 48 h; Potency, µM (series often up to 46.2 µM), without a hit: at the top dose activity change, negative = growth inhibition, most hits filed as inhibitors; 420,000 tested, 12% active; AID 686979, 2013; further: potency means the concentration at half of the fitted maximal effect; on the % scale 0 is the no-effect control and ±100 the full control effect; nearly all actives have a fitted effect of over 55% in size
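Cell growth measured by CellTiter-Glo luminescence after a minimum 48 h, 37 C compound exposure with 20 nM CPT in Tdp1-knockout DT40 cells stably expressing hTDP1, seeded 400/well; qHTS titration format.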
IL1B secr inh: qHTS for Inhibitors of Inflammasome Signaling: IL-1-beta AlphaLISA Primary Screen. THP-1 LPS/ATP IL-1B secretion, AlphaLISA, 16 h; stronger effect = lower value. activity change, % at 57.5 µM. 360,000 tested, 4.7% active. AID 743279, 2014; in the data active means activity change below about -50%; inconclusive means mostly about -30% to -49%; further: on the % scale 0 is the no-effect control and ±100 the full control effect
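THP-1 cells pretreated 1 hr with compounds (up to 57.5 uM final), then stimulated with LPS (250 ng/mL final) plus ATP (1.25 mM final); secreted IL-1B measured by AlphaLISA after 16 hr, decreased signal indicating inhibition.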
TDP1 cell noCPT: qHTS for Inhibitors of human tyrosyl-DNA phosphodiesterase 1 (TDP1): qHTS in cells in absence of CPT; DT40 Tdp1-/- hTDP1 cells, no CPT, ATP luminescence, 48 h; Potency, µM (titrated, usually from 46.2 µM), for inactives: at the top dose activity change, negative = growth inhibition, most hits filed as inhibitors; 420,000 tested, 15% active; further: potency means the concentration at half of the fitted maximal effect; on the % scale 0 is the no-effect control and ±100 the full control effect; nearly all actives have a fitted effect of over 55% in size
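No-CPT arm: Tdp1-/-;hTDP1 DT40 cells (400/well) plus compounds, incubated ≥48 hr at 37 °C. Readout CellTiter-Glo luminescence.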
Numbers without * were called inactive; ? = inconclusive; . = no result shown; [ ] = dose if it differs, or a comment. Unless noted, the call rests on the fitted dose curve; in most records, active means well fitted curve in the direction sought with a large enough effect; inconclusive means small, poorly fitted or top-dose-only effect, or another doubt; inactive means no such curve, though single readings can be large; an effect the other way counts as inactive or inconclusive.

SMILES	HepG2 viability	TDP1 block	TGFb inhibitor	DT40 TDP1 CPT	IL1B secr inh	TDP1 cell noCPT
COc1cc(/C=C/C(=O)O[C@H]2CC[C@]34C[C@]35CC[C@]3(C)[C@@H]([C@H](C)CCC=C(C)C)CC[C@@]3(C)[C@@H]5CC[C@H]4C2(C)C)ccc1O	.	.	.	7%	.	-2%
Cc1cc(-c2ccnc(-n3ncc(C(=O)NCCc4cccnc4)c3C)n2)c(C)s1	.	.	.	-3%[9.04 µM]	.	?
CCCN1CCN(C(=O)c2cnn(-c3ncc4c(n3)-c3ccccc3CCC4)c2COC)CC1	.	.	.	15%[9.04 µM]	.	-18%
C[C@H](CO)N1C[C@H](C)[C@@H](CN(C)Cc2ccc(C(=O)O)cc2)Oc2c(NS(=O)(=O)c3cccs3)cccc2C1=O	-6%	1%	-11%	-12%	30	-1%
C[C@H](NC(=O)c1[nH]cnc1C(=O)Nc1ccccc1)c1ccccc1	-26%	0%	?	?	4	?
Cc1cccc(NC(=O)c2ccccc2O)c1C	-29%	0%	-24%	21µM*	-61*	?
COC(=O)C1=C(C)N(Cc2ccccc2)C(=NCCc2cccnc2)N[C@H]1c1ccc(Br)cc1	16µM*	0%	?	3.7µM*	-4	4.6µM*
CCN(C(=O)COC(=O)c1cc([N+](=O)[O-])ccc1N1CCOCC1)C1CCS(=O)(=O)C1 (stereo not given)	8%	.	14%	-4%	2	-2%
CCCC(=O)OCC(=O)NCc1ccc(Cl)cc1	0%	0%	58%	-1%	4	8%
COc1ccc(S(=O)(=O)N2CCOC23CCN(S(=O)(=O)c2cccs2)CC3)cc1	-7%	-3%	1%	13µM*	1	16µM*
Cc1ccc(C(=O)OCC(=O)NC2CCCC(C)C2C)cc1S(=O)(=O)N1CCCCC1 (stereo not given)	5%	1%	3%	21µM*	9	?
O=C(Nc1cc(Cl)cc(Cl)c1)N[C@@H]1CC[C@@H](CCNS(=O)(=O)c2cccc(F)c2)O[C@@H]1CO	.	.	.	?	6	16µM*
CCC1=C2CC[C@H]3C(=O)NC(=O)[C@H]3[C@H]2[C@@]2(Cc3ccccc3)C(=NCc3ccccc3)OC(=O)N2C1=O	.	2%	.	.	.	.
CC(C)CN(C(=O)CCNC(=O)c1ccc(Cl)cc1)C1CCS(=O)(=O)C1 (stereo not given)	-1%	0%	-1%	?	-16	?
CCOc1ccc2[nH]cc(C(=O)NCCc3ccccc3)c(=O)c2c1	6%	.	?	?	-54*	?
O=C(c1ccccc1)c1c[nH]c(C(=O)NCCCn2ccnc2)c1	-1%	0%	2%	-27%	-19	5%
CN(c1ccc(C(=O)N2CCN(Cc3ccccc3)CC2)cc1)S(=O)(=O)c1ccc(Cl)cc1	0%	7%	?	?	.	16µM*
CCOC(=O)C1CCN(C2=NC(=O)/C(=C/c3ccccc3OC)S2)CC1	-28%	.	-25%	?	15	-6%
CCOC(=O)c1ccc(NC(=O)CC2C(=O)OCCN2CC)cc1 (stereo not given)	-4%	-3%	?	21µM*	0	21µM*
CCOC(=O)c1ccc(NC(=O)CC2OCCN(CC)C2=O)cc1 (stereo not given)	-5%	-2%	-4%	18µM*	3	13µM*
CC(C)(C)c1ccc(Cn2nnc3c(=O)[nH]c(C4CCCN(C(=O)c5cccs5)C4)nc32)cc1 (stereo not given)	-17%	.	?	16µM*	?	?
COc1ccc(Br)cc1S(=O)(=O)n1c([N+](=O)[O-])cnc1C	-5%	.	-17%	0%	20	-8%
O=S(=O)(Nc1nccs1)c1cnc(Cl)c(Br)c1	-7%	5%	?	?	14	?
O=C(O)CCC(=O)OCCN(Cc1ccc(Oc2ccc([N+](=O)[O-])cc2)cc1)C(=O)C(Cl)Cl	-9%	.	-10%	18µM*	4	?
CN1CCN(C(=O)c2ccc(S(=O)(=O)N(C)c3ccccc3)cc2)CC1	2%	.	0%	-15%	-6	0%
SMILES	HepG2 viability	TDP1 block	TGFb inhibitor	DT40 TDP1 CPT	IL1B secr inh	TDP1 cell noCPT
CCOc1cccc(/C=N/NC(=O)c2cccnc2)c1O	-20%	4%	?	?	124	?
O=C1N[C@@H](Cc2ccccc2)COC(=O)[C@H](Cc2ccc(F)cc2)C/C=C\C[C@H]1CC(=O)N(CCO)Cc1ccccc1	-2%	2%	?	21µM*	-26	8.2µM*
CCC(=O)Nc1cc(OC)c(NC(=S)Nc2ccccc2CC)cc1OC	-1%	.	-4%	-28%	-15	?
COc1ccc(/C=N/NC(=O)CC#N)cc1Oc1nc(Cl)ncc1F	-24%	.	-4%	1%	6	?
CN(C)C(=O)c1ccc(-c2nccc(NCc3cccs3)n2)cc1	.	.	.	-12%	.	-8%
CCOC(=O)c1c(C)[nH]c(CCC(=O)NCc2cc(Br)ccc2OC)c1C	-11%	8%	0%	?	.	18µM*
COc1ccc(-c2nn(-c3ccc(C)c(Cl)c3)c3c2cnc2cc(OC)c(OC)cc23)cc1	-5%	4%	-14%	4%	.	5%
CN(C)S(=O)(=O)c1ccc(C(=O)Nc2ccnn2C2CCCCC2)cc1	-22%	7%	7%	?	11	16µM*
COc1cc(OC)cc(C(=O)Nc2ccc(-c3nc4ccccc4o3)cc2)c1	-28%	-2%	-2%	16µM*	47	16µM*
CC(C)C[C@H](NC(=O)C1OC1C(=O)O)C(=O)NCCCCN=C(N)N (stereo not given in full)	.	-7%[56.1 µM]	.	.	.	.
C=CCOC(=O)N[C@H](/C(C(=O)OC)=C(\C)NCc1ccccc1)c1ccc(Br)cc1	.	-4%	.	.	.	.
O=C(CSCc1ccc(Br)cc1)Nc1ccccc1C(=O)N1CCOCC1	15%	.	-17%	?	6	16µM*
O=C(CC1C(=O)NCCN1CC1CCCCC1)NCCCN1CCOCC1 (stereo not given)	-21%	1%	-20%	-3%	-13	3%
